From PubChem BioAssay (EPA / NIEHS)
Records with an inconclusive call do not appear. The source made the active and inactive calls. Rule for the calls, unless noted: active = hit-call score of the fitted dose curve at least 0.9, where 1 is the maximum; inactive = score below 0.9.

Experiments:
[1] = ATG_NF_kB_CIS: Attagene CIS-FACTORIAL HepG2 Assay for human Nuclear Factor Kappa B (NF-kB) (AID 2282991); settings: HepG2 Attagene cis-factorial NF-kB reporter mRNA; actives raise or lower the signal
Procedure, shortened: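 Measures mRNA induction of an NF-kB-responsive cis-element reporter in HepG2 cells transfected with multiple reporter units, sampled 24 h post-dosing; quantified by fluorescence after RT-PCR and capillary electrophoresis, fitted for activation or inhibition against DMSO.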

[2] = ATG_Oct_MLP_CIS: Attagene CIS-FACTORIAL HepG2 Assay for human Octamer-Binding Transcription Factor (Oct) (AID 2282993); settings: HepG2 Attagene cis-factorial Oct reporter, mRNA; actives raise or lower the signal
Procedure, shortened: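 Transfected HepG2 cells, 24 h treatment. Reporter mRNA quantified by RT-PCR–capillary electrophoresis; bidirectional fitting against DMSO.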

[3] = BSK_3C_TissueFactor: BioMAP Diversity Plus: 3C Assay for Tissue Factor Biomarker Activity (AID 2282997); settings: BioMAP 3C HUVEC, tissue factor biomarker readout; actives raise or lower the signal
Procedure, shortened: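 Tissue factor on primary human umbilical vein endothelium was read by ELISA 24 h after dosing, gain or loss relative to DMSO. Cytotoxicity ran alongside via SRB (0.1%, TCA-fixed, 560 nm).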

[4] = BSK_3C_uPAR: BioMAP Diversity Plus: 3C Assay for Urokinase-type plasminogen activator receptor (uPAR) Biomarker Activity (AID 2282998); settings: BioMAP 3C HUVEC, uPAR biomarker ELISA; actives raise or lower the signal
Procedure, shortened: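 Readout: ELISA for surface uPAR. System: human umbilical vein endothelial primary cells, 24 h after chemical exposure. Analysis: bidirectional fit, DMSO baseline.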

[5] = BSK_3C_VCAM1: BioMAP Diversity Plus: 3C Assay for Vascular cell adhesion molecule 1 (VCAM1) Biomarker Activity (AID 2282999); settings: BioMAP 3C HUVEC, VCAM1 ELISA, cytokine-stimulated; actives raise or lower the signal
Procedure, shortened: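 HUVEC primary cells, 24 h compound exposure; VCAM-1 by ELISA; gain/loss of signal fitted bidirectionally vs DMSO baseline.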

[6] = target: human Peroxisome Proliferator-activated Receptor delta (PPARd), PPARD (gene 5467) (UniProt Q03181); assay: ATG_PPARd_TRANS: Attagene TRANS-FACTORIAL HepG2 Assay for human Peroxisome Proliferator-activated Receptor delta (PPARd) (AID 2283002; active = hit-call score of the fitted dose curve at least 0.9, where 1 is the maximum)
Sequence of human Peroxisome Proliferator-activated Receptor delta (PPARd), PPARD (gene 5467) (Q03181 whole entry, looked up, the tested form may be a part): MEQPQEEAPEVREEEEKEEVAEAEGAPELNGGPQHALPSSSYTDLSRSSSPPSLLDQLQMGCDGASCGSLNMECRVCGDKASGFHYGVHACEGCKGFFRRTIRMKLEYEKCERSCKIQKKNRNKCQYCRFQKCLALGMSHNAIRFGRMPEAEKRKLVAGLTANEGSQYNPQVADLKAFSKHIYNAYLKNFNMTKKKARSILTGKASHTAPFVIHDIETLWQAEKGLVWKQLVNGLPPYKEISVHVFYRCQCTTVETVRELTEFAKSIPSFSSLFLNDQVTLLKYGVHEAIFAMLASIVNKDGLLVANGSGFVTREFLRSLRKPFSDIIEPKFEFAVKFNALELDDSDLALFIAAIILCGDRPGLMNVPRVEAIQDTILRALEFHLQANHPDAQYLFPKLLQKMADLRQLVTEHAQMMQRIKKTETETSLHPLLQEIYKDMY
Procedure, shortened: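 Read-out: reporter mRNA induction, quantified by fluorescent RT-PCR products resolved by capillary electrophoresis. Human HepG2 liver cells carried transiently transfected Gal4-UAS reporter constructs with chimeric NR-Gal4 fusions. Cells were dosed for 24 h; DMSO served as baseline.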

[7] = read-out: Intercellular Adhesion Molecule 1 (ICAM1), ICAM1 (gene 3383); assay: BSK_3C_ICAM1: BioMAP Diversity Plus: 3C Assay for Intercellular Adhesion Molecule 1 (ICAM1) Biomarker Activity (AID 2283003); settings: primary human endothelial cells (HUVEC); actives raise or lower the signal
Procedure, shortened: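 ELISA readout of ICAM1 in human umbilical vein endothelial cells in the 3C system, taken 24 h post-dose. Gain or loss of signal versus DMSO was fitted in both directions, with SRB total-protein staining run in parallel.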

[8] = target: Nuclear receptor subfamily 1 group I member 2 (Homo sapiens) (UniProt O75469); assay: ATG_PXR_TRANS: Attagene TRANS-FACTORIAL HepG2 Assay for human Pregnane X Receptor (PXR) (AID 2283008; active = hit-call score of the fitted dose curve at least 0.9, where 1 is the maximum)
Sequence of Nuclear receptor subfamily 1 group I member 2 (Homo sapiens) (O75469 whole entry, looked up, the tested form may be a part): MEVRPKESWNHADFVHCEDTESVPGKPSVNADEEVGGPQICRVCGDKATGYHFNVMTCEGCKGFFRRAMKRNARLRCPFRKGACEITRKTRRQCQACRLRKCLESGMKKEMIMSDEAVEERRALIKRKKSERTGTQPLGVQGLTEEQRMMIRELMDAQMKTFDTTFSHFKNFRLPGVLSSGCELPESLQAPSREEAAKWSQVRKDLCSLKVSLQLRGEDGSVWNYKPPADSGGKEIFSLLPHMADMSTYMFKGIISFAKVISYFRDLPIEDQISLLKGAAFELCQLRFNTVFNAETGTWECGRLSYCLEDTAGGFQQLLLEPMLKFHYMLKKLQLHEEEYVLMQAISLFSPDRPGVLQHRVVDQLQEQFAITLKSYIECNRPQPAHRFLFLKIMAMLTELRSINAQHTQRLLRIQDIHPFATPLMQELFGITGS
Procedure, shortened: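 HepG2 transfected (FuGene 6) with GAL4-UAS reporter units + PXR-Gal4 chimera; dosed 24 h. Total RNA → oligo(dT) RT → PCR → 6-FAM primer extension → HpaI cut → CE. Gain-of-signal vs DMSO.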

[9] = target: human RAR-related Orphan Receptor beta (RORb), RORB (gene 6096) (UniProt Q92753); assay: ATG_RORb_TRANS: Attagene TRANS-FACTORIAL HepG2 Assay for human RAR-related Orphan Receptor beta (RORb) (AID 2283010; active = hit-call score of the fitted dose curve at least 0.9, where 1 is the maximum)
Sequence of human RAR-related Orphan Receptor beta (RORb), RORB (gene 6096) (Q92753 whole entry, looked up, the tested form may be a part): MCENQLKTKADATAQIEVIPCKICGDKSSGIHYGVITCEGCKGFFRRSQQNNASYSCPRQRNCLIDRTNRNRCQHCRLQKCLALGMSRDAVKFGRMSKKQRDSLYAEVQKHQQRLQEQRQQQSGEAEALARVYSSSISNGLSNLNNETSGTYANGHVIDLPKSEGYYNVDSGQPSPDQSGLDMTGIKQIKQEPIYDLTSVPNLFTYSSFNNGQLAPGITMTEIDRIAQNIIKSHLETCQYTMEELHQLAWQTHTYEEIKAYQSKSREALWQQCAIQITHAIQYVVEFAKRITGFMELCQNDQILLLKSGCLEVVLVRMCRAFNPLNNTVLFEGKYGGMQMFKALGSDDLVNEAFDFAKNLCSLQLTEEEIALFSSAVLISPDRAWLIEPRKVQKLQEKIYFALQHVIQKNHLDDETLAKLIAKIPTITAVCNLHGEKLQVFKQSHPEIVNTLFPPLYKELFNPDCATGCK
Procedure, shortened: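 Read-out is reporter mRNA induction, quantified by RT-PCR with fluorescent capillary electrophoresis, 24 h post-dose in transiently transfected HepG2 expressing exogenous NR-Gal4 chimera. Activity fitted upward versus DMSO.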

[10] = target: human Peroxisome Proliferator-activated Receptor alpha (PPARa), PPARA (gene 5465) (UniProt Q07869); assay: ATG_PPARa_TRANS: Attagene TRANS-FACTORIAL HepG2 Assay for human Peroxisome Proliferator-activated Receptor alpha (PPARa) (AID 2283001; active = hit-call score of the fitted dose curve at least 0.9, where 1 is the maximum;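 for AC50: potency for gain of reporter signal over DMSO so agonist or activator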)
Sequence of human Peroxisome Proliferator-activated Receptor alpha (PPARa), PPARA (gene 5465) (Q07869 whole entry, looked up): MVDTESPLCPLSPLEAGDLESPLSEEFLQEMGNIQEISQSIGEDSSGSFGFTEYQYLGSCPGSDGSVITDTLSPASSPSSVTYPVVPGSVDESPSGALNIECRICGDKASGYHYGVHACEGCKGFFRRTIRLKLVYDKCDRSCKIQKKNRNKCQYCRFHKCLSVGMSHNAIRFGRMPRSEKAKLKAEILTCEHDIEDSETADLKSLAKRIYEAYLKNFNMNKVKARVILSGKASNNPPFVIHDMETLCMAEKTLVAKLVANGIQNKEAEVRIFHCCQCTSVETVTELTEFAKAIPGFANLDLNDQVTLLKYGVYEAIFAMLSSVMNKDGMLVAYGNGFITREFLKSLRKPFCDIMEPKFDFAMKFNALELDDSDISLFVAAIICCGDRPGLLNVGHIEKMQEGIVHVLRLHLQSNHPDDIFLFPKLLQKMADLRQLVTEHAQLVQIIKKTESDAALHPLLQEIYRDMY
Procedure, shortened: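 HepG2, transient MRTU transfection, 24 h treatment. RT-PCR → FAM labelling → capillary electrophoresis. Fit vs DMSO, positive direction.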

[11] = BSK_3C_Proliferation: Cell Proliferation Assessment in the BioMAP Diversity Plus: 3C Assay (AID 2283006); settings: primary human endothelial cells (HUVEC);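 for AC50: potency may reflect either rise or fall in cell number versus DMSO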
Procedure, shortened: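 Proliferation as total protein: sulforhodamine B (0.1%) stain of TCA-fixed subconfluent human umbilical vein endothelial cells, absorbance 560 nm, 48 h after dosing. Activity fitted in both directions against DMSO baseline.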

[12] = target: Retinoic acid receptor RXR-alpha (Homo sapiens) (UniProt P19793); assay: ATG_RXRa_TRANS: Attagene TRANS-FACTORIAL HepG2 Assay for human Retinoid X Receptor alpha (RXRa) (AID 2283012; active = hit-call score of the fitted dose curve at least 0.9, where 1 is the maximum)
Sequence of Retinoic acid receptor RXR-alpha (Homo sapiens) (P19793 whole entry, looked up, the tested form may be a part): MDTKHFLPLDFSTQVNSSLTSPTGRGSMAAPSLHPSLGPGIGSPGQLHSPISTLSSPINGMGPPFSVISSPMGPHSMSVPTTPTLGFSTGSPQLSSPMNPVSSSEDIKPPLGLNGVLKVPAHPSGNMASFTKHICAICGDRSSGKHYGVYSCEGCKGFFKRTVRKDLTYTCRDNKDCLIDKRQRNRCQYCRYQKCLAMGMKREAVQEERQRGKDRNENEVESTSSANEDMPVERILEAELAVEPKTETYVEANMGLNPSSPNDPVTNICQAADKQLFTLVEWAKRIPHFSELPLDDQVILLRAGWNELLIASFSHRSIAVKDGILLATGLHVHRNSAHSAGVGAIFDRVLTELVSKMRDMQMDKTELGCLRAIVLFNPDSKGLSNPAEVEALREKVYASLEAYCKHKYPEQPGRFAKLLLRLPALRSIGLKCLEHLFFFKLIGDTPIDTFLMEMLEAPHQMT
Procedure, shortened: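 TRANS format reporting activity of exogenous RXRa-Gal4 chimera in transiently transfected HepG2, 24 h exposure. Reporter transcripts quantified by RT-PCR with capillary electrophoresis, with gain of signal scored relative to DMSO.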

[13] = BSK_4H_Eotaxin3: BioMAP Diversity Plus: 4H Assay for Eotaxin 3 Biomarker Activity (AID 2283000); settings: primary human endothelial cells (HUVEC); actives raise or lower the signal;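 note: CCL26 protein level quantified by ELISA in parallel with SRB cytotoxicity check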
Procedure, shortened: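 Human umbilical vein endothelial cells (BSK_4H system) dosed with test chemical; Eotaxin-3 (CCL26) measured by ELISA 24 h after dosing. Bidirectional curve fitting relative to DMSO negative control as baseline.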

[14] = target: human Retinoic Acid Receptor beta (RARb), RARB (gene 5915) (UniProt P10826); assay: ATG_RARb_TRANS: Attagene TRANS-FACTORIAL HepG2 Assay for human Retinoic Acid Receptor beta (AID 2283004; active = hit-call score of the fitted dose curve at least 0.9, where 1 is the maximum)
Sequence of human Retinoic Acid Receptor beta (RARb), RARB (gene 5915) (P10826 whole entry, looked up, the tested form may be a part): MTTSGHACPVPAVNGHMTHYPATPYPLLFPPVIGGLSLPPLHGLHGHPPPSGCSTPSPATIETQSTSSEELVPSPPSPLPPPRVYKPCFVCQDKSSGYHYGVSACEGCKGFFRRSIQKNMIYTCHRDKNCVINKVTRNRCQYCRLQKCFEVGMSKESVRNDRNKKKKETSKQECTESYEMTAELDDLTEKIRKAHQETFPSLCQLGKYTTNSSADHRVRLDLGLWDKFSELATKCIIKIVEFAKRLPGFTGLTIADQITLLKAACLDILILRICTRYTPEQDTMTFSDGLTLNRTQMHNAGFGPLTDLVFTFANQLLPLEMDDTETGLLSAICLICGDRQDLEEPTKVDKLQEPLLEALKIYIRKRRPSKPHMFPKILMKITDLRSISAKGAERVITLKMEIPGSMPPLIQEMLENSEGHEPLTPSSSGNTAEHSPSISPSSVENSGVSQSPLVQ
Procedure, shortened: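 Induction of reporter mRNA from a chimeric RARb-Gal4 construct was measured by RT-PCR, FAM labelling, HpaI digestion and capillary electrophoresis. Measurements followed 24 h compound treatment of transiently transfected human HepG2 liver cells, with DMSO as baseline.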

[15] = target: Peroxisome proliferator-activated receptor gamma (Homo sapiens) (UniProt P37231); assay: ATG_PPARg_TRANS: Attagene TRANS-FACTORIAL HepG2 Assay for human Peroxisome Proliferator-activated Receptor-gamma (PPARg) (AID 2283007; active = hit-call score of the fitted dose curve at least 0.9, where 1 is the maximum)
Sequence of Peroxisome proliferator-activated receptor gamma (Homo sapiens) (P37231 whole entry, looked up, the tested form may be a part): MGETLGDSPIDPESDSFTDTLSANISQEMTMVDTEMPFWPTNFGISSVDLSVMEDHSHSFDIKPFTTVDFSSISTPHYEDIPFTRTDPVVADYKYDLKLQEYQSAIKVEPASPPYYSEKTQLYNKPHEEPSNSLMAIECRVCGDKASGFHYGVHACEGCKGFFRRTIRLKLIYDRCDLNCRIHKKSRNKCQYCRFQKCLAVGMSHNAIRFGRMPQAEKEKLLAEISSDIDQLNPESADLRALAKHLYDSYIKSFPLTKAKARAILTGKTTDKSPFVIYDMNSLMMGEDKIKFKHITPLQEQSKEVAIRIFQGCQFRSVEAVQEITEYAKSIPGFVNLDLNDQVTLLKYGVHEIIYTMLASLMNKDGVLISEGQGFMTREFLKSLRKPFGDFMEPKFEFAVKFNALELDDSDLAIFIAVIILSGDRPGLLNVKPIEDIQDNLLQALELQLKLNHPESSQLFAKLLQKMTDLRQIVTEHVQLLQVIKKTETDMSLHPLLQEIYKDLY
Procedure, shortened: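 Gain-of-signal endpoint relative to DMSO, derived from reporter mRNA levels quantified by RT-PCR and capillary electrophoresis. Cells were HepG2 transiently expressing a chimeric NR-Gal4 construct with GAL4-UAS reporters, exposed to chemicals for 24 h.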

Measured: AC50

CCCCC(CC)COP(=O)(OCC(CC)CCCC)OCC(CC)CCCC (stereo not given)
active: [4] 12.5 µM | [5] 20 µM | [8] 0.227 µM
inactive: [1] | [2] | [3] | [6] | [7] | [9]

O=C(O)c1cccnc1
inactive: [1] | [2] | [3] | [4] | [5] | [10] | [6] | [7] | [11] | [8] | [9] | [12]

CCOCCOCCO
inactive: [1] | [2] | [3] | [4] | [5] | [13] | [10] | [7] | [11] | [12]

CSc1ccc(Oc2ccc(S(N)(=O)=O)cc2CN(C)C)cc1C
inactive: [1] | [3] | [4] | [5] | [7] | [12]
active: [2] 33 µM | [11] 20 µM | [8] 2.31 µM

O=C(Oc1ccccc1)c1cccc(C(=O)Oc2ccccc2)c1
active: [15] 60.4 µM
inactive: [2] | [3] | [4] | [5] | [10] | [6] | [7] | [14]

OCC(O)CO
inactive: [3] | [4] | [5] | [13] | [7]

CN(C)C(=O)NC1(c2ccccc2)CCN(CCC[C@]2(c3ccc(Cl)c(Cl)c3)CCCN(C(=O)c3ccccc3)C2)CC1
active: [1] 2.84 µM | [2] 4.31 µM | [3] 4.37 µM | [10] 4.2 µM | [8] 0.554 µM | [12] 3.94 µM
inactive: [4] | [5] | [13] | [6] | [7]
